Laboratory results as given in PubChem BioAssay AID463173 (ICCB-Longwood Screening Facility, Harvard Medical School, 2010).
The campaign covered roughly 52,000 compounds. About 4,300 (8.3%) were called active. The sample as a whole holds a higher share of actives than the screen did. Unmarked numbers belong to inactive results. No stated cut-off is given here; in the data, active means survival mostly below about 52% (no sharp cut-off); inactive means mostly above about 56%.

system: DeltatarO mutant; assay: S. aureus survival, RN4220 and DeltatarO strains – OD600, teichoic acid synthesis inhibitors, primary screen (AID 463173); details: S. aureus RN4220 wild type/DeltatarO growth, OD600, 18 h, active compounds read low, screened at 18.75 µg/mL (by protocol)

Structure (SMILES) | survival
CC1CCN(C(=O)CSc2nc3c([nH]c4ccccc43)c(=O)n2-c2ccccc2)CC1 | 75%
CCOc1ccccc1CNS(=O)(=O)c1ccc(-c2coc(C)n2)cc1 | 94%
Cc1cc(C)cc(NC(=O)CCS(=O)(=O)c2ccc3nc(C)sc3c2)c1 | 50%
COc1ccc(OC)c(CNC(=O)c2ccc(NC(=O)c3nsc4ccccc34)cc2)c1 | 80%
CCN(C(=O)c1cc2c(=O)oc3ccccc3c2s1)c1ccc(C)c(C)c1 | 15% (active)
Cc1csc2nc(COC(=O)c3ccccc3NC(=O)c3ccc(F)cc3)cc(=O)n12 | 55%
O=C(Cn1cc(C(=O)c2ccco2)c2ccccc21)Nc1ccccc1Cl | 80%
CC(C)(C)c1ccccc1NC(=O)CSc1nc(-c2cccs2)cc(C(F)(F)F)n1 | 23% (active)
COc1ccc(C2=CC(c3cccc(C)c3)n3nnnc3N2)cc1 (configuration not stated) | 84%
CCOc1ccc(C(=O)Nc2nnc(SCc3cc(=O)c4cc(C)ccc4[nH]3)s2)cc1 | 91%
CCCCCn1c(=O)[nH]c2cc(C(=O)N3CCN(c4cccc(Cl)c4)CC3)ccc2c1=O | 71%
CCOc1ccc(N(CC(=O)Nc2ccccc2CC)S(=O)(=O)c2c(C)noc2C)cc1 | 79%
O=C(c1cccn1-c1nnc(N2CCCC2)s1)N1CCN(c2ccc(F)cc2)CC1 | 118%
O=C(Nc1cccc(-c2nc3cccnc3s2)c1)c1cccc(Br)c1 | 32% (active)
COc1ccc(OCCn2cc(C(=O)C3CCCCC3)c3ccccc32)cc1 | 13% (active)
O=C(NCCCN1CCCC1)c1ccccc1Cl | 86%
Cc1ccc2c(c1)-c1ncc(C(=O)c3cc(Br)ccc3O)cc1CO2 | 62%
CCc1ccc(NC(=O)CCc2c(C)nc3nc(-c4cc(OC)cc(OC)c4)nn3c2C)cc1 | 111%
CCC1CN(C(=O)N2CCC(C(=O)N3CCN(c4ccccc4F)CC3)CC2)c2ccccc2O1 (configuration not stated) | 97%
COc1ccc(N(C(=O)c2ccc(C)cc2)S(=O)(=O)c2ccc(Cl)cc2)cc1 | 76%
Cc1ccccc1C(=O)Nc1nnc(S(=O)(=O)N2c3ccccc3CC2C)s1 (configuration not stated) | 20% (active)
COc1cccc2c1Oc1ncccc1N(c1ccc(C(=O)NCc3ccccc3C)s1)C2 | 84%

Structure (SMILES) | survival
Cc1cc(N2CCC(C)CC2)nc2ccc(NC(=O)Cc3c(F)cccc3Cl)cc12 | 56%
Cc1ccc(Nc2ncc(C(=O)Nc3ccc(F)cc3F)c3ccccc23)cc1Cl | 37% (active)
O=C(CC1SC(=NC2CCCCC2)NC1=O)Nc1ccccc1 (configuration not stated) | 89%
Cc1ccc(C)c(Nc2ncnc3onc(C)c23)c1 | 81%
Clc1ccc(CSc2nc3ncccc3[nH]2)cc1 | 71%
CCN(C(=O)CSc1nc2ccccc2[nH]1)c1ccccc1 | 85%
COc1ccc2c(c1)CC(C(=O)Nc1cc(OC)c(OC)c(OC)c1)CO2 (configuration not stated) | 83%
CCn1c(=O)c2cc(C(=O)NCCc3ccc(Cl)cc3)sc2c2ccccc21 | 76%
CCOC(=O)Cn1c(=O)n(CC2CCCO2)c2nc(-c3ccc(OCC)cc3)nc(C(N)=O)c21 (configuration not stated) | -2% (active)
Cn1cccc1C(C(=O)NC1CCCCC1)N(C(=O)Cn1nnc2ccccc21)c1cnc2ccccc2c1 (configuration not stated) | 112%
CC(C)NS(=O)(=O)c1ccc2nc(NC(=O)c3cncc(Br)c3)sc2c1 | 87%
CCOC(=O)c1cc(-c2ccccc2)n(CCC(=O)Nc2ccc(OC)c(Cl)c2)c1C | 92%
Cc1ccccc1-c1nn2c(=O)cc(CN3CCN(C(=O)c4ccc(C(C)(C)C)cc4)CC3)nc2s1 | 97%
COc1cc2c(cc1NC(=O)COc1cc(C)ccc1C)oc1ccccc12 | 79%
COc1ccc(CCNC(=O)CCCn2nc(C)c3sc4ccccc4c3c2=O)cc1OC | 83%
O=C(O)c1nnc(Cl)c2ccccc12 | 91%
O=C1c2ccccc2C(=O)C1(O)N1CCOCC1 | 85%
Cc1cccc(N2CCN(C(=O)CN3C(=O)COc4ccc(S(=O)(=O)N5CCCC5)cc43)CC2C)c1 (configuration not stated) | 77%
COc1cccc(C(=O)c2sc3nc(-c4ccccc4)cc(C(F)(F)F)c3c2N)c1 | 37% (active)
CCc1nc2nc(C)cc(Nc3cccc(C)c3C)n2n1 | 82%
Cc1cccc(NC(=O)CCn2cnnn2)c1 | 79%
CCN1C(=O)C(O)(c2c(C)[nH]c3ccccc23)c2ccccc21 (configuration not stated) | 54%

Structure (SMILES) | survival
COc1cccc(C(=O)Nc2ccccc2C(=O)OCc2cc(=O)n3c4c(sc3n2)CCCC4)c1 | 57%
CC(C)(C)OC(=O)N1CCC(c2c(C(=O)N3CCN(c4ccccc4F)CC3)cnn2C(C)(C)C)CC1 | 68%
O=C(c1cc2ccccc2oc1=O)N(Cc1ccc(F)cc1)C1CC1 | 88%
CCOC(=O)c1ccc2c(c1)N(Cc1cc(C)ccc1C)C(=O)c1ccccc1S2(=O)=O | 85%
CC(=O)N1c2c(cc(Br)cc2S(=O)(=O)Nc2ccccc2C)CC1C (configuration not stated) | 68%
COC(=O)c1ccc(Nc2nc(-c3ccccc3Cl)nc3ccccc23)cc1 | 21% (active)
COc1ccc(S(=O)(=O)N2CCN(C)CC2)c(Cl)c1Cl | 75%
Cc1cc(C)cc(-n2c(C)cc(C(=O)C(=O)Nc3ccccc3F)c2C)c1 | 99%
C#CCSc1nc(-c2ccccc2)cc(-c2ccccc2)c1C#N | 40% (active)
O=C(Nc1ccc(Cl)cc1)c1cc2c(-c3ccccc3)nn(-c3ccccc3)c2s1 | 51%
O=C(NCCC1=CCCCC1)C1CC(O)CN1C(=O)Nc1ccccc1 (configuration not stated) | 87%
CNC(=O)c1c(NC(=O)c2ccc(S(=O)(=O)N3CCC(C)CC3)cc2)sc2c1CCC2 | 131%
COc1cc2c(C(=O)N3CCN(c4cc(Cl)ccc4C)CC3)cn(CC(C)C)c(=O)c2cc1OC | 40% (active)
CCOc1ccccc1CNC(=O)CCCn1nc(C)c2sc3ccccc3c2c1=O | 85%
Cc1ccccc1Nc1c(-c2cccnc2)nc2ccc(Cl)cn12 | 92%
COc1cc(OC)cc(N2C(=O)CSC23C(=O)Nc2ccccc23)c1 (configuration not stated) | 99%
O=C(O)c1cc(N2C(=O)C3CC=CCC3C2=O)ccc1NCc1cccnc1 (configuration not stated) | 90%
COc1ccccc1CNc1ccc(-c2nc(C)no2)cc1[N+](=O)[O-] | 68%
COC(=O)c1ccc(Oc2nc3c(c(=O)n(C)c(=O)n3C)n2Cc2ccc(Cl)c(Cl)c2)cc1 | 167%
COc1ccccc1NC(=O)NC1(C(=O)N2CCCCC2)CCCCC1 | 85%
COc1cc(-c2noc(-c3ccc(NCCc4ccccc4)c([N+](=O)[O-])c3)n2)cc(OC)c1OC | 66%
CCc1ccc(-c2cn3nc(CC)sc3n2)cc1 | 66%

Structure (SMILES) | survival
CCCN1C(=O)C(Cc2nc3ccccc3c(=O)n2CC)c2ccccc21 (configuration not stated) | 84%
Cc1ccc(CNC(=O)c2nc(-c3ccc(Cl)cc3)n3c2CCCCC3)cc1 | 89%
CCc1nnc2c3ccccc3nc(Nc3ccccc3OC)n12 | 57%
CCOc1ccc(CNC(=O)c2cc3c(=O)n(Cc4cccs4)ccc3nc2C)cc1 | 112%
CC(C)c1ccc(NC(=O)c2cnn3c(C(F)F)cc(-c4ccccc4)nc23)cc1 | 65%
Cc1ccc(NC(=O)C2CCCN2S(=O)(=O)c2ccc3c(c2)n(C)c(=O)c(=O)n3C)cc1 (configuration not stated) | 87%
Fc1ccc(-c2cc(-c3nc(-c4cccc(Cl)c4)no3)[nH]n2)cc1 | 88%
Cn1c(=O)c2sccc2n2c(CCCC(=O)Nc3ccc(Oc4ccccc4)cc3)nnc12 | 53%
CCn1cc(C(=O)N2CCN(c3ccccc3F)CC2)c(=O)c2cc(S(=O)(=O)N(C)C3CCCCC3)ccc21 | 79%
CCCCNC(=O)C(CC)Sc1nnc(-c2ccc(F)cc2)c(-c2ccc(F)cc2)n1 (configuration not stated) | 83%
COc1ccc(N(CC(=O)Nc2cccc(C(C)=O)c2)S(=O)(=O)c2ccccc2)c(OC)c1 | 48% (active)
COc1ccc(OC)c(NC(=O)c2c(NCc3ccc(C)o3)sc3c2CCC(C)C3)c1 (configuration not stated) | 52% (active)
COc1ccc(CC(=O)Nc2sc3c(c2C(=O)Nc2c(C)cccc2C)CCCCC3)cc1 | 47% (active)
Cc1cccc(NC(=O)c2ccc(-n3cnc4cccnc43)cc2)c1C | 82%
CCOc1ccc(NC(=O)CN(c2ccccc2OCC)S(=O)(=O)c2ccccc2)cc1 | 48%
CC(=O)Nc1ccc(NC(=O)C(NC(=O)C2CCC(C)CC2)C(C)C)cc1 (configuration not stated) | 128%
COc1ccc(-n2c(=O)c3ccccc3n(CC(=O)NCCc3ccccc3)c2=O)c(OC)c1 | 74%
O=C1COc2ccccc2N1Cc1c(F)cccc1Cl | 79%
CCN(C(=O)c1cc2c(s1)-c1ccccc1OC2)c1cc(Cl)ccc1OC | 15% (active)
O=C(NCCc1ccccc1Cl)C1CCN(c2nc3ccccc3nc2C(F)(F)F)CC1 | 37% (active)
COC(=O)c1ccccc1NC(=O)CSc1cc(-c2ccccc2)nc(C)n1 | 71%
